# Source: PubChem BioAssay
# In the library only some 11% were active in any assay of this set; here they are far more common.
# ALDH1A1 inh – inhibitors of human aldehyde dehydrogenase 1A1 | Purified ALDH1A1, NADH fluorescence, propionaldehyde substrate | Potency, µM (series often up to 75.3 µM), inactives show top-dose activity, negative = inhibition, most hits filed as inhibitors | 7.3% of 220,000 active | AID 1030;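 further: potency means the concentration at half of the fitted maximal effect; plate controls were no enzyme wells and a reference inhibitor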
# PNC inhibitor – perinucleolar compartment assembly inhibition | PC3M PTB-GFP, PNC prevalence imaging, 16 h; hits give low values | activity change (PNC), negative = inhibition, % at 10 µM | 3.1% of 140,000 active | AID 2417;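 active means readout at or below -70, meaning at least 70% loss of cells showing the perinucleolar compartment, a nuclear body marking cancer cells; inconclusive means readout between -30 and a set limit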;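 further: plate controls were DMSO wells for no effect and camptothecin positive control wells for full effect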
#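 Compounds are pinned in duplicate onto adhered PC3M cells stably expressing GFP-tagged PTB and incubated 16 h at 37 C. Cells are then fixed, nuclei stained with Hoechst, and PNC-positive cells counted.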
# IMPase inh – cell-permeable inhibitors of inositol monophosphatase (IMPase); inhibition (IP1 accumulation), % at 46.1 µM; 120,000 tested, under 10 active; CHO-M1 cells, IP1 accumulation, HTRF TR-FRET ratio; active means well fitted curve in the direction sought with a large enough effect in the signal ratio, not every such curve was filed as active; inconclusive means small, poorly fitted or top-dose-only effect, or a change in a side signal; inactive means no such curve, though single readings can be large or run the other way; the % refers to the signal ratio;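 further: cells stimulated with carbachol in lithium chloride buffer; plate controls were DMSO basal wells for no effect and reference inhibitor wells for full effect; higher means more IMPase inhibition seen as more IP1 and lower FRET ratio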
# Target sequence (P97697 whole entry, looked up): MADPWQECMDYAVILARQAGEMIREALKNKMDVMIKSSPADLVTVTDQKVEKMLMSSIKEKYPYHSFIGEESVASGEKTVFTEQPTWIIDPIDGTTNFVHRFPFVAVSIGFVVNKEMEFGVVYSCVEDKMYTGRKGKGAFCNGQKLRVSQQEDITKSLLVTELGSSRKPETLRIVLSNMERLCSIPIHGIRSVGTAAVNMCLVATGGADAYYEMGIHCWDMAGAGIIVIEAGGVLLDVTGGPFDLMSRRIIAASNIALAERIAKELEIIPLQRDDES
#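 Carbachol-driven Gq signalling in CHO-M1 cells (2000/well) generates IP1. Compounds that block IMPase raise IP1 and so reduce the FRET signal from Eu-anti-IP1 and d2-IP1 after a 10 min room-temperature lysis.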
# HPGD inh – blocks human HPGD enzyme activity. purified HPGD, NADH fluorescence kinetic, PGE2 substrate. Potency, µM, for inactives: at the top dose activity change, negative = inhibition, actives largely listed as inhibitors. 4.3% of 150,000 active. AID 894; further: potency means the concentration at half of the fitted maximal effect
# Target sequence (P15428 whole entry, looked up): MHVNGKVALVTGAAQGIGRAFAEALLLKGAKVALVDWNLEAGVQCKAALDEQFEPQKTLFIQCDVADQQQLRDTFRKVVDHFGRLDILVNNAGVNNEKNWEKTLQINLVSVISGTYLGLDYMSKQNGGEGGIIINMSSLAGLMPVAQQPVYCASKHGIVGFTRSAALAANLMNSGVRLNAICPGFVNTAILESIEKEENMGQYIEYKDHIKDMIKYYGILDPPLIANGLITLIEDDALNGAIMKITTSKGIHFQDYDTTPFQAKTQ
#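 20 nM HPGD preincubated 15 min at room temperature with compound in 50 mM Tris-HCl pH 8, 0.01% Tween 20. Started with 1 mM NAD+ and 30 uM prostaglandin E2; NADH fluorescence (360/450 nm) read 5 times over 30-s intervals, last minus first.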
# IMPase Li inh – IMPase inhibition in cells with lithium potentiation; 0.35% of 210,000 active; CHO-M1 cells, IP1 TR-FRET (IP-One), carbachol + lithium; Potency, µM (doses to about 59.4 µM), without a hit: at the top dose activity, negative = IMPase inhibition, actives largely listed as inhibitors; active means well fitted inhibition curve with a large enough effect; inconclusive means small, poorly fitted or top-dose-only effect; inactive means no such curve, though single readings can be large or run the other way;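 further: IP1 builds up when IMPase is blocked and the TR-FRET signal falls; potency means the concentration at half of the fitted maximal effect; plate controls were basal vehicle for no effect and high inhibitor control for full effect; nearly all actives have a fitted effect of over 50% in size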
#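 Concentration–response in CHO-M1 cells, lithium-potentiated; 30 min at 37C. IP1 detected by competitive TR-FRET after 10 min lysis at RT. Hill-fitted AC50.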
# The depositor's hits bear a star; ? = inconclusive; nt = no result shown; [ ] = dose if it differs, or a comment. Unless noted, the call rests on the fitted dose curve; in most records, active means well fitted inhibition curve with a large enough effect (not every such curve was filed as active); inconclusive means small, poorly fitted or top-dose-only effect, or another doubt; inactive means no such curve, though single readings can be large or run the other way. Unless noted, on the % scale 0 is the no-effect control and ±100 the full control effect.
SMILES,ALDH1A1 inh,PNC inhibitor,IMPase inh,HPGD inh,IMPase Li inh
Cc1cnc(CNc2ncncc2-c2c(C)noc2C)cn1,-3%,nt,nt,nt,8%
CCC(C)NC(=O)/C=C1\Sc2ccccc2NC1=O (configuration not stated),?,28,6,?,9%
N#Cc1c(NC(=O)CCCC(=O)O)sc2c1CCCCC2,?,10,nt,-22%,-1%
CC(=O)O[C@](C)(CCC=C(C)C)C1CC=C(C)CC1 (some centres not stated),0%,nt,nt,-6%,1%
CCN(CC)c1ccc(C=Nc2ccc(N(C)C)cc2)c(O)c1,?,-29,63,-2%,12%[38.3 µM]
C/C(=N\NC(=O)c1nc2ccccn2c1C)c1cc2ccccc2o1,-16%,nt,nt,nt,-2%
O=[N+]([O-])c1ccc2c(c1)[nH]c(=S)n2-c1ccccc1,4µM*,nt,nt,nt,8%
Cc1ccc2[nH]c(C)cc(=S)c2c1,18µM*,nt,nt,nt,?
COC(=O)CC1c2ccccc2C(Cc2ccc(OC)cc2)C(C)N1C(=O)OC (configuration not stated),9%[13.5 µM],nt,nt,-6%,6%
Nc1cccn2c(-c3ccc(Cl)c(Cl)c3)cnc12,25µM*,nt,nt,nt,1%
COc1ccc(C2CC2/C(C)=N/OC(=O)c2cccs2)cc1 (configuration not stated),-14%,77,0,22µM*,27%[38.3 µM]
C=CCON1C(=O)c2ccccc2C1=O,?,-111*,1,-21%,-13%[38.3 µM]
C=CCSc1nc2c(N)ncnc2n1[C@@H]1O[C@H](CO)[C@@H](O)[C@@H]1O,7%[13.5 µM],nt,nt,-2%,-11%
CCCCSc1cnn(-c2ccccc2)c(=O)c1SCCCC,7%,-81*,?,-9%,-24%
O=C(NC1CCCCC1)C(c1cccnc1)N(C(=O)c1ccc(Cl)nc1)C1CCCCC1 (configuration not stated),8%,nt,nt,nt,9%
CN1C(=O)/C(=C2\SC(=S)N(C(CCC(=O)O)C(=O)O)C2=O)c2ccccc21 (configuration not stated),1.1µM*,44,10,28µM*,24%
O=C(Nc1ccc(S(=O)(=O)NCc2ccco2)cc1)C1CCCCC1,?,nt,nt,nt,19%
Cc1nn(-c2ccccc2)c(C)c1/C=N/N1CCN(Cc2ccccc2)CC1,-1%,nt,nt,-1%,4%
COc1ccc(-c2csc(/C(C#N)=C(\O)CSc3nccn3C)n2)cc1OC,8.9µM*,7,-4,25µM*,2%[38.3 µM]
O=C(c1ccco1)N1CCN(S(=O)(=O)c2ccc(Br)s2)CC1,8.9µM*,-6,11,?,21%[38.3 µM]
COc1ccc(OC)c(/C=C/C(=O)Nc2ccc(OC)nc2)c1,?,nt,nt,nt,-6%
CC(=O)c1ccc(N2CCN(C(=O)c3ccc(Br)cc3)CC2)c(F)c1,10µM*,?,14,28µM*,?
Cc1ccc(-c2noc(CCC(=O)N3CCCC3)n2)cc1,0%,?,0,25µM*,-5%[38.3 µM]
Nc1ccc(-c2nc3ccccc3[nH]2)cc1,?,4,3,?,2%[38.3 µM]
C/C=C/OC(=O)NC(c1ccccc1)[C@@]1(C(=O)OC)CCCC1=O (some centres not stated),6%[13.5 µM],nt,nt,nt,nt
SMILES,ALDH1A1 inh,PNC inhibitor,IMPase inh,HPGD inh,IMPase Li inh
O=C(Nc1ccon1)c1cc2c(s1)CCCC2,-11%,-24,-3,28µM*,11%
COc1ccc(Oc2ncc3ncc(=O)n(C[C@H]4CCCO4)c3n2)cc1,14µM*,nt,nt,-16%,-3%
N[C@H](Cc1ccc(F)cc1)C(=O)O,nt,nt,0,nt,nt
CN(C)S(=O)(=O)c1ccc(Cl)c(NC(=O)COC(=O)CCSc2ccccc2)c1,25µM*,-24,-5,-1%,-5%
O=S(=O)(O)c1cc(N=Nc2cccc3ccccc23)c(O)c2ncccc12,-7%[13.5 µM],nt,nt,?,-3%
Cc1ccc(C(C)NC(=O)c2c(C)noc2C)cc1C (configuration not stated),-4%,-11,1,-6%,14%[38.3 µM]
CS/C(=N\S(=O)(=O)c1cccs1)NC(=O)CSc1nc2ccccc2s1,28µM*,14,17,25µM*,-9%[38.3 µM]
CC(=O)Nc1ccc(NS(=O)(=O)c2cc([N+](=O)[O-])ccc2C)cc1,-1%,nt,nt,nt,-3%
COc1cc(C2CC(=O)Nc3cc4c(cc32)OCCO4)cc(Br)c1OC (configuration not stated),nt,nt,7,nt,nt
Cc1ncc(N=Nc2ccccc2Cl)c(-c2ccccc2)n1,-1%,29,8,?,6%[38.3 µM]
N#Cc1cccc(-c2ccc3ncnc(N4CCNCC4)c3c2)c1,-2%,nt,nt,nt,10%
COc1cccc(-c2ccc(C#N)c(SCC(=O)NCCc3cccc(Cl)c3)n2)c1,?,68,-20,?,11µM*
Cc1ccc(SCCNC(=O)c2ccccc2)cc1,?,?,-20,16µM*,-13%[38.3 µM]
Cc1ccsc1/C=N/n1c(C2CCCCC2)n[nH]c1=S,?,0,14,13µM*,4%
O=C1c2ccccc2C(=O)N1CCCCN(C(=O)c1cccc([N+](=O)[O-])c1)c1ccc(Cl)cc1,3.2µM*,58,8,-21%,4%[38.3 µM]
Cc1ccc(N(CC(=O)NCCSc2ccccc2)S(=O)(=O)c2ccc(F)cc2)cc1,nt,nt,3,nt,nt
COc1ccc(CN(C)C2c3ccccc3-c3ccccc32)cc1,-21%,-91*,0,nt,nt
COc1ccc(/C=N/NS(=O)(=O)c2ccccc2)cc1OS(=O)(=O)c1ccccc1,?,-24,-1,-6%,3%[38.3 µM]
CCC(Sc1nnc2c(n1)[nH]c1ccccc12)C(=O)Nc1ccccc1OC (configuration not stated),nt,nt,16,nt,nt
CN(c1nc2c(c(=O)n(C)c(=O)n2C)n1CC(=O)c1ccccc1)C1CCCCC1,28µM*,26,12,-8%,17%[38.3 µM]
CCOC(=O)c1sc(=S)n(C)c1NC(=O)c1ccccc1C,10µM*,?,-1,10µM*,-3%
O=C(NCc1ccco1)c1cc2c(s1)CCCCC2,28µM*,-21,-6,16µM*,21%
Cc1ccc(C(=O)C(C)OC(=O)c2n[nH]c(=O)c3ccccc23)cc1 (configuration not stated),16%,-8,-3,14µM*,5%[38.3 µM]
CC(=O)Nc1ccc(C(=O)Nc2ccc(S(=O)(=O)N3CCCC3)cc2)cc1,?,?,7,-9%,-2%[38.3 µM]
CCOc1ccccc1NC(=O)CSc1nnnn1-c1ccccc1,16µM*,?,5,-18%,38%[38.3 µM]
